These results are taken from PubChem BioAssay (NCATS).

Assay [1] concerns HIV-1 nucleocapsid protein NCp7 (binding to TG oligonucleotide). The assay is described as follows: HIV Nucleocapsid (AID 346; call rule not given here;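 also: potency is read from the fitted curve at half-maximal effect; potency is for inhibitors that block NC binding and lower polarization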). To be noted: HIV-1 NC / fluorescein-TGTGTGTG probe, fluorescence polarization. The method in brief:
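HIV-1 NC (100 nM) binding to fluorescein-labelled ssDNA TG4xF (10 nM) in Hepes pH 7.5, 250mM NaCl, 1uM ZnCl2, TCEP and 2-mercaptoethanol; compounds pin-transferred, 1 hr room temperature, fluorescence polarization read on CCD imager.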
For orientation: Polarisation of emitted light reports the rotation of a fluorescent probe.

Assay [2] deals with Lysosomal acid glucosylceramidase (Homo sapiens) (UniProt P04062). The experiment in a line: Glucocerebrosidase-p2 (AID 348; in the data active = potency below about 10 µM; also: potency is read from the fitted curve at half-maximal effect). The settings on record: purified GBA, blue fluorogenic substrate, 40 min. The gist of the method: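 Normal human glucocerebrosidase (0.2 nM) with blue fluorogenic substrate (80 uM final) in citrate/phosphate pH 5.9 with 10mM sodium taurocholate, 0.01% tween-20; 40 min RT, NaOH/glycine stop; fluorescence Ex 365/Em 440; AC50 from a titration from 0.6 nM upwards.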

The nature of assay [3]: AP1 Signaling Pathway (AID 357).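 Also: ME-180 reporter cells stimulated with EGF at its EC50 level; % is scaled to controls: 0 for no effect and ±100 for the full control effect.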 To be noted: ME-180 AP-1-bla reporter, EGF-induced, beta-lactamase ratio, 5 h; at 7.69 µM (top of the series) unless noted. The method in brief:
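Titration-series screen for positive or negative modulators of EC50 EGF-induced signaling in ME-180 cells carrying an AP-1-driven beta-lactamase reporter. After 5 hours at 37 degrees Celsius, CCF4 460nm/530nm emission ratio gave %Activity; AC50 values derived.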

Assay [4] addresses Cytochrome P450 1A2 (Homo sapiens) (UniProt P05177). The assay is described as follows: p450-cyp1a2 (AID 410; calls by dose curve; also: potency is read from the fitted curve at half-maximal effect;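 as to activity change, negative = inhibition: -100% = full effect of reference inhibitor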). The settings on record: recombinant CYP1A2, luciferin-ME demethylation, luminescence; series mostly up to 11.4 µM. The gist of the method:
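Luminescent demethylation readout: Luciferin-ME (100uM, equal to Km) turned over by 20nM CYP1A2 for 60 min at room temperature after NADPH regeneration addition, following 10 min compound preincubation. Normalization used 57 uM furafylline as full inhibition.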

Assay [5] can be described thus: NFAT Signaling Pathway (AID 444).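 Also: carbachol stimulus at about its EC50 of 1 µM final; % is scaled to controls: 0 for no effect and ±100 for the full control effect.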 The settings on record: Jurkat NFAT-bla M1, carbachol, beta-lactamase ratio, 5 h; at 7.69 µM (top of the series) unless noted. The method in brief:
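Read-out: CCF4 FRET ratio (460 nm/530 nm) after 1 h RT dye loading, used for %activity and AC50 from titration series. Cells: Jurkat NFAT-β-lactamase/M1 line, treated with compound plus 1 uM carbachol for 5 h, 37 °C.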

A short description of assay [6]: Stat Signaling Pathway (AID 446).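 Also: ME-180 cervical cancer cells given 40 pM IL-6 alongside compound; SIE-controlled beta-lactamase reporter measured as 460/530 nm FRET emission ratio; % is scaled to controls: 0 for no effect and ±100 for the full control effect.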 To be noted: ME-180 (cervical carcinoma) SIE beta-lactamase reporter, IL-6 stimulated, 5 h; at 7.69 µM (top of the series) unless noted. The method in brief: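 FRET read-out (405 nm excitation, 460/530 nm emission) of a beta-lactamase reporter under a STAT-inducible element in ME-180 cervical carcinoma cells. Cells with compound receive 40 pM IL-6 for 5 h. Values are normalised to AC90 stimulation and AC90 JAK-inhibitor controls.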

The target in assay [7] is Glucocorticoid receptor (Homo sapiens) (UniProt P04150). The assay is described as follows: GR-GFP Redistribution (AID 450;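 active = compounds whose dose series gives a full or clear partial fitted curve of increased nuclear translocation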; also: potency is read from the fitted curve at half-maximal effect). The settings on record: U2OS GR-GFP nuclear translocation, laser cytometry, 2 h.
Assay [8] has the same target. The assay is described as follows: GR-EFC Redistribution (AID 451; calls by dose curve; also: potency is read from the fitted curve at half-maximal effect). To be noted: CHO-K1 GR-EFC translocation, beta-gal luminescence, 2 h. The method in brief: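 Translocation of GR-ED fusion to nuclear EA restores b-gal, read by luminescence after 1 h room-temperature detection. Engineered CHO-K1 biosensor cells, 1,000/well, exposed 2 h at 37 C to titrations up to 46 uM final.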

Assay [9] deals with Mitogen-activated protein kinase 10 (Mus musculus) (UniProt Q61831). The assay is described as follows: JNK3 AlphaScreen Assay (AID 530).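 Also: kinase came from lysate of stimulated human HepG2 cells; signal reports phosphorylation of biotinylated GST-cJun 1-79 at Ser73 with 10 µM ATP; % is scaled to controls: 0 for no effect and ±100 for the full control effect.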 The settings on record: JNK3 lysate, c-Jun phosphorylation; series mostly up to 57.1 µM. The gist of the method: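 qHTS titrations with 15 min compound pre-incubation before adding ATP (10 uM final). Read-out: AlphaScreen of Ser73-phosphorylated biotin-GST-cJun using HepG2 lysate JNK3 activated by IL-1β and TNFα.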
Background: In Alpha technology, singlet oxygen from a donor bead excites a nearby acceptor bead.

The target in assay [10] is 3',5'-cyclic-AMP phosphodiesterase 4B (Homo sapiens) (UniProt Q07343). The experiment in a line: qHTS Assay for Inhibitors of PDE-IV (AID 607; active = well fitted activation curve with a large enough effect in the main read-out, with a control signal flat, not every such curve was filed as active; also: % of control where 0% means no effect). The settings on record: HEK293 ACTOne CNG channel cells, membrane potential fluorescence; series mostly up to 22.9 µM. The gist of the method:
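Cell-based read-out of cAMP via a modified cyclic nucleotide-gated channel and membrane potential dye (535/590 nm) in HEK293 cells expressing PDE4 endogenously. Compounds tested up to 22.9 uM final; 100 uM RO 20-1724 reference.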
(In general: qHTS replaces the single test concentration by a dilution series.)

The target of assay [11] is Cytochrome P450 3A4 (Homo sapiens) (UniProt P08684). The assay is described as follows: qHTS Assay for Activators of Cytochrome P450 3A4 (AID 885; active = well fitted curve in the direction sought with a large enough effect; an effect the other way counts as inactive or inconclusive; also: nearly all actives have a fitted effect of over 65% in size). To be noted: recombinant CYP3A4, Luciferin-PPXE luminescence, 60 min; series mostly up to 57.1 µM. The method in brief:
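Luminescent readout of luciferin formed from 25 uM Luciferin-PPXE (KM level) by 20 nM CYP3A4 in 200 mM KPO4, with 60 min NADPH-driven reaction at room temperature after 10 min compound exposure. Ketoconazole (57 uM) defined 100% inhibition.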

Assay [12] has as its target Cytochrome P450 2D6 (Homo sapiens) (UniProt P10635). The assay is described as follows: qHTS Assay for Inhibitors and Substrates of Cytochrome P450 2D6 (AID 891; active = well fitted curve in the direction sought with a large enough effect; an effect the other way counts as inactive or inconclusive; also: potency is read from the fitted curve at half-maximal effect; nearly all actives have a fitted effect of over 60% in size). To be noted: recombinant CYP2D6, luciferin-ME EGE luminescence; series mostly up to 11.4 µM. The method in brief:
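Luminescent read-out of luciferin formed by 5 nM human CYP2D6 demethylating 30 uM Luciferin-ME EGE (Km level) over 60 min at room temperature after NADPH regeneration addition. Data normalized to full inhibition by 1.43 uM quinidine.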

Assay [13] deals with Cytochrome P450 3A4 (Homo sapiens) (UniProt P08684). The experiment in a line: qHTS Assay for Inhibitors and Substrates of Cytochrome P450 3A4 (AID 884; active = well fitted curve in the direction sought with a large enough effect; an effect the other way counts as inactive or inconclusive; also: potency is read from the fitted curve at half-maximal effect; nearly all actives have a fitted effect of over 50% in size). The settings on record: recombinant CYP3A4, Luciferin-PPXE luminescence; series mostly up to 57.1 µM. The gist of the method:
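Luminescent readout of luciferin produced by CYP3A4 (20 nM) dealkylation of Luciferin-PPXE, 25 uM (its KM). NADPH-driven reaction ran 60 min at RT after 10 min compound preincubation; data scaled to 57 uM ketoconazole as 100% inhibition.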

A number with no mark means an inactive call. Results filed as inconclusive are left out. Active and inactive are the calls of the source. Unless noted, calls follow the shape of the dose curve; as a rule, active = well fitted curve in either direction with a large enough effect (not every such curve was filed as active); inconclusive = small, poorly fitted or top-dose-only effect, or another doubt; inactive = flat fitted curve, though single readings scatter.

Chain of Cytochrome P450 3A4 (Homo sapiens) (P08684 whole entry, looked up): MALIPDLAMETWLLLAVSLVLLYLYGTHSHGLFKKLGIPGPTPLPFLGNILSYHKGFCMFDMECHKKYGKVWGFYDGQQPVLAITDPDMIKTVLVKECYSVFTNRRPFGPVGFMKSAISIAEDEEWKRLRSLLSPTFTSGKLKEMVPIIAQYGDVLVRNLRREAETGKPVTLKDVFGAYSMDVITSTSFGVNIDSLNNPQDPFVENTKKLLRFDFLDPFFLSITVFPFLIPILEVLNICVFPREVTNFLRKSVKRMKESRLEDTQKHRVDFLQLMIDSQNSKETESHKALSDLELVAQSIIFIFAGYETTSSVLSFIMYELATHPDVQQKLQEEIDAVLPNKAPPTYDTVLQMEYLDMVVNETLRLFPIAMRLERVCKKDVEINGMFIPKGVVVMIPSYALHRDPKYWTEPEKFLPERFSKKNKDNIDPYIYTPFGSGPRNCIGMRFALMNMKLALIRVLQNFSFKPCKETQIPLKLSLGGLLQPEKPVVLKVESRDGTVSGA
Chain of Cytochrome P450 1A2 (Homo sapiens) (P05177 whole entry, looked up): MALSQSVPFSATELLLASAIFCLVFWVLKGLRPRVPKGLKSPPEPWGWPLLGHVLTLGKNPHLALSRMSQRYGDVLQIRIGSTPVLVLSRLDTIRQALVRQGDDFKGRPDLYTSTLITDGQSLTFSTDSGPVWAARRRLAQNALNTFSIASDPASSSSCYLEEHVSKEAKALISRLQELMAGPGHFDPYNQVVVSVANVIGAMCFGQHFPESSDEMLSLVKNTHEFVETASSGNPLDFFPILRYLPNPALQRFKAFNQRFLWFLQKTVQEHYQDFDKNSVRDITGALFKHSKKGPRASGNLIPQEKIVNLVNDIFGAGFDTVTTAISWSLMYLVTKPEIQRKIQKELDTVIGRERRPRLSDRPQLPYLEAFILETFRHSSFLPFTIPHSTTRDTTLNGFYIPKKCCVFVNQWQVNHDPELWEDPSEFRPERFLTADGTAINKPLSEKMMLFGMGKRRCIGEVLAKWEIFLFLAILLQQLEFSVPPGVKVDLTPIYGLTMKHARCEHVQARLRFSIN
Chain of 3',5'-cyclic-AMP phosphodiesterase 4B (Homo sapiens) (Q07343 whole entry, looked up): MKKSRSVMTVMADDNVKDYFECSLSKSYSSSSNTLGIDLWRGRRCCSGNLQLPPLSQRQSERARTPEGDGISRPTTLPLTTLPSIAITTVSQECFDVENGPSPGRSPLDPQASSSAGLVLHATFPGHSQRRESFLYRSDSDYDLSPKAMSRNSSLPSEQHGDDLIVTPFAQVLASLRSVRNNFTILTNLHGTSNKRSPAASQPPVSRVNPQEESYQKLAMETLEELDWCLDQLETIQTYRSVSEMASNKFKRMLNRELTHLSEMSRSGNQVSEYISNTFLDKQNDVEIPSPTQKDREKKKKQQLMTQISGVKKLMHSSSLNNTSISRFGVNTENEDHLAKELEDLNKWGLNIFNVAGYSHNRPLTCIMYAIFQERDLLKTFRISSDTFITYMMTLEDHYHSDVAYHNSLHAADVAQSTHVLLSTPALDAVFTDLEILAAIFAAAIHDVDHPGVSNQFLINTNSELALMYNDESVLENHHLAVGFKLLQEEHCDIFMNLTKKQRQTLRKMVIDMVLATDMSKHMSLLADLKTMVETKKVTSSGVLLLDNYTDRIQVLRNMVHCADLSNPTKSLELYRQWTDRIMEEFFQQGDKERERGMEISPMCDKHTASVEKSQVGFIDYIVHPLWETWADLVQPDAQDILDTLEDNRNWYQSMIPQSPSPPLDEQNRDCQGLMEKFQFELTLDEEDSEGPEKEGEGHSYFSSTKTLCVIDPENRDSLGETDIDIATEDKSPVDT
Chain of Lysosomal acid glucosylceramidase (Homo sapiens) (P04062 whole entry, looked up): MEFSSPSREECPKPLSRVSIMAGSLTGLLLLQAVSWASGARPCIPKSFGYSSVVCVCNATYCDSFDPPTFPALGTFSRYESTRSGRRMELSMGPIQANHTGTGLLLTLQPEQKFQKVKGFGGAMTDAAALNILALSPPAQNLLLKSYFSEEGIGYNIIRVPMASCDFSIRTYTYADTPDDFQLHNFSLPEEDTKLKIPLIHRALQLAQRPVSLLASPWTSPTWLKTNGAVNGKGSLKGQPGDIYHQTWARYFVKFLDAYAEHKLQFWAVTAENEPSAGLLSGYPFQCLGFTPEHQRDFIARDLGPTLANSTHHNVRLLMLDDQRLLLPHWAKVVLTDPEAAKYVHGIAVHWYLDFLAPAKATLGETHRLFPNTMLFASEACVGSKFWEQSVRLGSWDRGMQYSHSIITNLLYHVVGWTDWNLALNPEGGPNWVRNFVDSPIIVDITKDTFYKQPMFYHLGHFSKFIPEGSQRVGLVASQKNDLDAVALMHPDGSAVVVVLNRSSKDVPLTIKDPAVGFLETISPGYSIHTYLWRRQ
Chain of Glucocorticoid receptor (Homo sapiens) (P04150 whole entry, looked up, the tested form may be a part): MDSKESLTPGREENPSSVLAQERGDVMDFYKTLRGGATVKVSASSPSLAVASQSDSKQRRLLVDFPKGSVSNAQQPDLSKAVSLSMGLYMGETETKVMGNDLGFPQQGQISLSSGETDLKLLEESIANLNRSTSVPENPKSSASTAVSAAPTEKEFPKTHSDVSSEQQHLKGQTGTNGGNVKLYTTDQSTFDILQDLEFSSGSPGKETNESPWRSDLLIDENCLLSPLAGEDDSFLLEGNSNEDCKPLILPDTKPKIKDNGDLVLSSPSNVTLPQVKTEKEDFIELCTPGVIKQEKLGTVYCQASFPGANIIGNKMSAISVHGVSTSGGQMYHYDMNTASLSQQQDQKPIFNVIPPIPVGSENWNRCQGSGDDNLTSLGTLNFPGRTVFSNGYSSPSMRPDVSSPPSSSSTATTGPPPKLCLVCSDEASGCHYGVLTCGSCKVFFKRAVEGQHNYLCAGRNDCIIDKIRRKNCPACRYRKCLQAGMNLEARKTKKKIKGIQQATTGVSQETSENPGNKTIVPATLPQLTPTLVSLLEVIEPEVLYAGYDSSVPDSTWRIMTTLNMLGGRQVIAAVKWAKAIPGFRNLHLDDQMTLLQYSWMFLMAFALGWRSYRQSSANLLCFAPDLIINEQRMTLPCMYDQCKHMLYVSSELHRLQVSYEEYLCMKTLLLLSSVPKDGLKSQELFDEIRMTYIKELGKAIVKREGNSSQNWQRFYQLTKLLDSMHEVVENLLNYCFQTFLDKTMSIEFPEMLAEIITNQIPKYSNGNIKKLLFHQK
Chain of Cytochrome P450 2D6 (Homo sapiens) (P10635 whole entry, looked up): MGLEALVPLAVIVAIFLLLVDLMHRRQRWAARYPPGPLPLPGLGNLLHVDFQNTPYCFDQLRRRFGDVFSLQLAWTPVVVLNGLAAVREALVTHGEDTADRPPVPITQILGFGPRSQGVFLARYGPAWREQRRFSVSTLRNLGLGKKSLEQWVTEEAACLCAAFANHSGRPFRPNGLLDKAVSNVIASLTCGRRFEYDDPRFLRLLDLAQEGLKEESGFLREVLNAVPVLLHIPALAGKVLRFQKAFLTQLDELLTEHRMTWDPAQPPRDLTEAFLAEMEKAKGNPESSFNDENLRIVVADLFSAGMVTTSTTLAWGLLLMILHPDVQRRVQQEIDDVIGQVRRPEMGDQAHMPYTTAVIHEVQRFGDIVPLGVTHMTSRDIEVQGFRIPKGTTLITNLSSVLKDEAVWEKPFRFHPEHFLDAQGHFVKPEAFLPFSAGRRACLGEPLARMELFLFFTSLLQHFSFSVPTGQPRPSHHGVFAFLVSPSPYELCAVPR

Turning to `Cc1noc(C)c1-c1ccc2ncnc(N(C)C)c2c1`, the Potency in assay [1] is above 20 µM.

Regarding `N[C@H](Cc1ccccc1)c1nn[nH]n1`, the Potency in assay [2] is above 11.4 µM; in [4], 10 µM (active); in assay [7], above 46 µM; in [8], above 9.22 µM. In addition, the activity change, negative = inhibition was 11.1% in [3], 1.74% in [5] and 5.89% [at 11.4 µM] in assay [9]. Besides, the activity, negative = inhibition in [6] is -5.07%. In addition, the outcome in [10] was inactive.

For `COc1ccc2[nH]cc(CCNc3cc(-c4ccc5c(c4)OCO5)ncn3)c2c1`, the Potency in [1] is above 20 µM.

Turning to `COC(=O)[C@H]1C(=O)[C@H](C(=O)OC)[C@@H]2CC[C@H]1N2C`, the Potency was above 11.4 µM in [2], 0.794 µM (active) in assay [4], above 46 µM in assay [7] and above 9.22 µM in assay [8]. Also, the figures for the activity change, negative = inhibition in assay [3], in [5] and in [9] were 12.9%, 11.3% and 4.63% [at 11.4 µM], respectively. Also, the activity, negative = inhibition in [6] was 7.99%. Further, the result in assay [10] was inactive.

Take `N#Cc1cccc(-c2cc(NCc3cccs3)ncn2)c1`: the Potency in [1] is above 20 µM.

As for `COc1ccc(C(=O)N2CCC3(CCCN(c4ncccn4)C3)CC2)cc1`, the Potency in [1] is above 20 µM.

In the case of `N#Cc1cccc(NC(=O)N2CCCC3(CCN(C(=O)Oc4ccccc4)CC3)C2)c1`, the Potency is above 20 µM in [1], 15.8 µM (active) in assay [4] and above 46 µM in [8]. Moreover, the activity change, negative = inhibition in assay [3] is -22.4%. Besides, the activity, negative = inhibition in [6] was -12.1%. Moreover, the Potency entry in assay [9] and in [11] was “inactive” each time. In addition, the call in assay [10] was inactive.

Regarding `Cc1cnc(CNc2ncnc3ccc(-c4ccccc4C#N)cc23)cn1`, the Potency in assay [1] is above 20 µM.

In the case of `COC(=O)N1CCC[C@@]2(CCN(C(=O)Nc3cccc(C#N)c3)C2)C1`, the Potency in [1] was above 4 µM.

With `COc1ccccc1CN1CCCC2(CCN(C(=O)Oc3ccccc3)CC2)C1`, the Potency in [1] was above 20 µM; in assay [2], above 11.4 µM; in [8], above 46 µM; in assay [12] it was 3.98 µM (active). The activity change, negative = inhibition in assay [3] was 3.33%. For the same compound, the Potency entry in [4] and in assay [11] was “inactive” in each case. Besides, in [6], the activity, negative = inhibition was 1.52%. In addition, the compound was classed as inactive in assay [10].

For the compound `Cc1ccc(C2(c3ccc(C)c(O)c3C)CCN(C)CC2)c(C)c1O`, the Potency was above 11.4 µM in assay [2], 5.01 µM (active) in assay [4], above 46 µM in assay [7] and above 9.22 µM in assay [8]. The activity change, negative = inhibition was 2.94% in assay [3], 3.1% in assay [5] and 1.97% [at 11.4 µM] in assay [9]. Also, in assay [6], the activity, negative = inhibition is 3.48%. In addition, the outcome in [10] was inactive.

For the compound `O=C(c1ccco1)N1CCC2(CC1)CCN(c1ccc(-c3ccccc3)cc1)CC2`, in assay [1], the Potency is above 20 µM.

With `O=C(O)C(C(=O)O)P(=S)(S)c1ccccc1` (stereo not given), the results for the Potency in assay [2], in assay [7] and in assay [8] were above 11.4 µM, above 46 µM and above 9.22 µM, respectively. Moreover, the activity change, negative = inhibition in [3] is 3.83%; in [5], 11.1%; in assay [9] it was 2.73% [at 11.4 µM]. Moreover, the Potency entry in [4] is “inactive”. For the same compound, the activity, negative = inhibition in assay [6] was 2.85%. In addition, in assay [10], the compound was called inactive.

In the case of `CN1C[C@H](C(=O)N[C@@]2(C)O[C@@]3(O)[C@H]4CCCN4C(=O)[C@@H](Cc4ccccc4)N3C2=O)C=C2c3cccc4[nH]cc(c34)C[C@@H]21`, the Potency in assay [2] is above 11.4 µM; in [4], 3.16 µM (active); in assay [7], above 46 µM; in assay [8] it was above 9.22 µM. Moreover, the activity change, negative = inhibition in assay [3] is 2.32%; in assay [5] it was -0.805%; in assay [9] it was -2.44% [at 11.4 µM]. The activity, negative = inhibition in [6] is 0.776%. Besides, the result in assay [10] was inactive.

Take `c1cncc(CNc2cc(-c3ccc4c(c3)OCO4)ncn2)c1`: the results for the Potency in [1] and in assay [13] were above 20 µM and 0.794 µM (active), respectively. Further, the Potency entry in assay [11] was “inactive”.

As for `CN(Cc1ccco1)c1cc(-c2cccc(NS(C)(=O)=O)c2)ncn1`, the Potency in assay [1] was above 20 µM.

`O=C(c1csnn1)N1CCC[C@@]2(CCN(c3ccncc3)C2)C1`: the Potency in assay [1] was above 20 µM.

In the case of `C[C@]1(O)CC[C@H]2[C@@H]3[C@@H](O)CC4=CC(=O)CC[C@@]4(C)[C@H]3CC[C@]21C`, the Potency in [2] is above 11.4 µM; in assay [7], above 46 µM; in assay [8], above 9.22 µM. For the same compound, the activity change, negative = inhibition in assay [3] was 1.55%; in assay [4], 1.4% [at 2.29 µM]; in assay [5] it was 6.38%; in [9] it was -3.1% [at 11.4 µM]. The activity, negative = inhibition in assay [6] was -1.92%. Further, the call in assay [10] was inactive.

Regarding `c1nc(NCCN2CCOCC2)c2cc(-c3ccoc3)ccc2n1`, the Potency in [1] is above 20 µM.

Consider `CN(C)c1ncc2nc(-c3ccc(F)cc3)c(=O)n(Cc3cccs3)c2n1`, for which the Potency in [1] was above 20 µM. In addition, in [11], the Potency entry is “inactive”.

For the compound `Cc1ncc([N+](=O)[O-])n1CCN=[N+]=[N-]`, the figures for the Potency in [2], in assay [7] and in assay [8] were above 11.4 µM, above 46 µM and above 9.22 µM, respectively. Also, the activity change, negative = inhibition is 3.02% in assay [3], 5.75% in assay [5] and 2.72% [at 11.4 µM] in assay [9]. The Potency result in assay [4] is “inactive”. Besides, the activity, negative = inhibition in assay [6] was -11.7%. For the same compound, in assay [10], the result was inactive.
